Assay results as given in PubChem BioAssay AID1159580 (chemical genetic matrix, 2015).
About 2,000 (36%) of roughly 5,500 compounds were called active. Inconclusive results (about 18%) are left out. Rule as the data show it: active = normalized growth mostly below about 0.91 (no sharp cut-off); inconclusive = no clear call, values can overlap the other calls; inactive = mostly above about 0.92. The list shows a part of the results.

Experiment: chemical genetic growth profiling, strain panel (AID 1159580);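 also: tested at 20 µM; growth read once vehicle control cultures reached saturation at 30 °C; 1 = growth at the plate median or of vehicle wells; lower values mean less growth of the strain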
Settings: S. cerevisiae deletion strains, growth OD
[1] = locus YAL040C, strain CLN3, hits give low values
[2] = locus YCL061C, strain MRC1 (second series), hits give low values
[3] = locus YDR150W, strain NUM1, hits give low values
[4] = locus YDR363W, strain ESC2, hits give low values
[5] = locus YER002W, strain NOP16, hits give low values
[6] = locus YGR078C, strain PAC10, hits give low values
[7] = locus YNL128W, strain TEP1, hits give low values
[8] = locus YNL175C, strain NOP13, hits give low values
[9] = locus YNL197C, strain WHI3, hits give low values
[10] = locus YNL224C, strain SQS1, hits give low values
[11] = locus YOR083W, strain WHI5 (second series), hits give low values
[12] = locus YPL055C, strain LGE1, hits give low values
[13] = locus YJR075W, strain HOC1, hits give low values

Measured: normalized growth

CC(C)C[C@H](NC(=O)C1OC1C(=O)O)C(=O)NCCCCN=C(N)N (stereo not given in full)
inactive: locus YAL013W, strain DEP1, hits give low values 1.01 | [1] 0.949 | [2] 0.993 | [3] 0.989 | [4] 1.01 | [5] 0.985 | [6] 0.988 | locus YGR229C, strain SMI1, hits give low values 1.04 | locus YMR263W, strain SAP30, hits give low values 0.997 | [7] 0.998 | [8] 0.984 | [9] 0.971 | [10] 1.01 | [11] 0.979 | [12] 1.02 | locus YPL241C, strain CIN2, hits give low values 0.995

CC(=O)/C(C)=N\O
inactive: [1] 0.972 | [3] 0.972 | [4] 1.07 | [5] 0.994 | [6] 1 | [13] 0.987 | locus YMR307W, strain GAS1, hits give low values 1.07 | [7] 0.983 | locus YNL153C, strain GIM3, hits give low values 0.979 | [8] 0.978 | [9] 1 | [10] 1.01 | locus YNL322C, strain KRE1, hits give low values 1 | [11] 0.986

CC(=O)C(C)=O
inactive: [1] 1.01 | [2] 1.01 | [4] 1.03 | [5] 1 | [13] 1.02 | [8] 0.994 | [9] 1.03 | [10] 0.99 | [11] 1.02 | [12] 1.07
